In PubChem BioAssay (Tox21):
Inconclusive results are not listed. A call without a number means that no potency is given here. Activity calls are given as the source filed them. The call rests on the fitted dose curve.

Assay: p53 small molecule agonists, cell-based qHTS assay with human liver microsomes: qHTS cell viability counter screen (AID 1963579); further: potency means the concentration at half of the fitted maximal effect
Conditions: p53RE-bla HCT-116 viability, ATP luminescence, 16 h, HLM; series mostly up to 66 µM
Method in brief: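 Metabolic activation used human liver microsomes and NADPH, both 0.5 mg/mL final, over 16 hours at 37 C on p53RE-bla cells (4,000/well). Cytotoxicity measured by CellTiter-Glo luminescence, 30 min at room temperature.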
Further: nearly all actives have a fitted effect of over 45% in size.

SMILES	Potency	activity change, negative = cytotoxicity
COc1ccc(C(=O)c2ccc(OC)cc2O)c(O)c1	inactive	
CC(C)c1ccc(C(=O)N=C(N)N)cc1S(C)(=O)=O	inactive	
Cc1ccc(N(CC2=NCCN2)c2cccc(O)c2)cc1	inactive	
CCC(C(=O)OCCN(CC)CC)c1ccccc1 (configuration not stated)	inactive	
COC(=O)c1cccc(Cl)c1	inactive	
Cc1cccc(C(C)(C)C)c1O	inactive	
Cc1cn[nH]c1	inactive	
C[Si](C)(CCCN)O[Si](C)(C)CCCN	inactive	
O=C1N(c2ccccc2)c2ccccc2C1(Cc1ccncc1)Cc1ccncc1	inactive	
CCC(C=O)CC	inactive	
CCN1CCCC1CN (configuration not stated)	inactive	
O=C1C(CCS(=O)c2ccccc2)C(=O)N(c2ccccc2)N1c1ccccc1 (configuration not stated)	inactive	
C/C(=N/NC(=O)c1ccncc1)C(=O)O	inactive	
Clc1ccc2c(c1)CCc1cccnc1C2=C1CCNCC1	inactive	
CCC(=O)c1c(O)cc(O)cc1O	inactive	
OCCCCC(O)CO (configuration not stated)	inactive	
CN(C)CC/C=C1/c2ccccc2COc2ccc(CC(=O)O)cc21	inactive	
C=Cc1ccccc1C=C	inactive	
COc1ccc(/C=C/S(=O)(=O)NC(=O)c2ccc(C)cc2Cl)cc1	inactive	
O=C=NCc1cccc(CN=C=O)c1		2.85% [at 13.5 µM] (inactive)
Cc1cc(S(=O)(=O)O)c(N)cc1Cl	inactive	
Nc1ccc(S(=O)(=O)Nc2ccccc2)cc1	inactive	
CCC(CO)(CO)COCC(CC)(CO)CO	inactive	
CC(C)OC(=O)c1ccccc1	inactive	
Nc1ccccc1O	28.5 µM (active)	
OCC(CO)(CO)COCC(CO)(CO)CO	inactive	

Assay: p53 small molecule agonists, cell-based qHTS assay with rat liver microsomes: qHTS cell viability counter screen (AID 1963580)
Conditions: p53RE-bla HCT-116 + rat microsomes, ATP viability, 16 h; series mostly up to 66 µM
Method in brief: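 Rat liver microsome (0.5 mg/mL final) and NADPH (0.5 mg/mL final) co-incubation with compounds for 16 h at 37 C on HCT-116 p53RE-bla cells; cytotoxicity taken from intracellular ATP luminescence.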

SMILES	Potency	activity change, negative = cytotoxicity
COc1ccc(C(=O)c2ccc(OC)cc2O)c(O)c1	inactive	
CC(C)c1ccc(C(=O)N=C(N)N)cc1S(C)(=O)=O	inactive	
Cc1ccc(N(CC2=NCCN2)c2cccc(O)c2)cc1	inactive	
CCC(C(=O)OCCN(CC)CC)c1ccccc1 (configuration not stated)	inactive	
COC(=O)c1cccc(Cl)c1	inactive	
Cc1cccc(C(C)(C)C)c1O	inactive	
Cc1cn[nH]c1	inactive	
C[Si](C)(CCCN)O[Si](C)(C)CCCN	inactive	
CCCCCCCCCCCCOC(=O)c1ccc(O)cc1	inactive	
O=C1N(c2ccccc2)c2ccccc2C1(Cc1ccncc1)Cc1ccncc1	inactive	
CCC(C=O)CC	inactive	
Cc1ccc2c(Cl)cc(Cl)c(O)c2n1	inactive	
COc1ccc(CN(CCN(C)C)c2ncccn2)cc1	inactive	
CCN1CCCC1CN (configuration not stated)	inactive	
O=C1C(CCS(=O)c2ccccc2)C(=O)N(c2ccccc2)N1c1ccccc1 (configuration not stated)	inactive	
C/C(=N/NC(=O)c1ccncc1)C(=O)O	inactive	
O=C1Nc2cc(Cl)ccc2Oc2ccccc21	inactive	
Clc1ccc2c(c1)CCc1cccnc1C2=C1CCNCC1	inactive	

SMILES	Potency	activity change, negative = cytotoxicity
CCC(=O)c1c(O)cc(O)cc1O	inactive	
CC(C)(O)c1ccc(CNC(=O)c2cccnc2Oc2ccc(F)cc2)cc1	inactive	
COc1ccc2c(c1)C(=O)N(CCc1ccc(S(=O)(=O)NC(=O)NC3CCCCC3)cc1)C(=O)C2(C)C	inactive	
CC(C)(C)C(=O)O	inactive	
OCCCCC(O)CO (configuration not stated)	inactive	
Cc1ccc(-n2[nH]c(C)c(N=Nc3cccc(-c4cccc(C(=O)O)c4)c3O)c2=O)cc1C	inactive	
CN(C)CC/C=C1/c2ccccc2COc2ccc(CC(=O)O)cc21	inactive	
C=Cc1ccccc1C=C	inactive	
O=C=NCc1cccc(CN=C=O)c1		10.6% [at 13.5 µM] (inactive)
Cc1cc(S(=O)(=O)O)c(N)cc1Cl	inactive	
Nc1ccc(S(=O)(=O)Nc2ccccc2)cc1	inactive	
O=Cc1ccc(F)c(Br)c1	inactive	
Cc1nc2ccccc2n1Cc1ccc(Cl)cc1	inactive	
CCC(CO)(CO)COCC(CC)(CO)CO	inactive	
CC(C)OC(=O)c1ccccc1	inactive	
Nc1ccccc1O	inactive	
C=CC(=O)OCCOCCOC(=O)C=C	inactive	
OCC(CO)(CO)COCC(CO)(CO)CO	inactive	

Assay: p53 small molecule agonists, cell-based qHTS assay: qHTS cell viability counter screen (AID 1963581); further: potency means the concentration at half of the fitted maximal effect
Conditions: p53RE-bla HCT-116 viability, ATP luminescence, 16 h; series mostly up to 66 µM
Method in brief: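 Viability was counter-screened in parallel with the p53 agonist reporter by measuring intracellular ATP luminescence in the same HCT-116 p53RE-bla wells after 16 h compound treatment at 37 C.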

SMILES	Potency	activity change, negative = cytotoxicity
CC(C)c1ccc(C(=O)N=C(N)N)cc1S(C)(=O)=O	inactive	
Cc1ccc(N(CC2=NCCN2)c2cccc(O)c2)cc1	inactive	
CCC(C(=O)OCCN(CC)CC)c1ccccc1 (configuration not stated)	inactive	
COC(=O)c1cccc(Cl)c1	inactive	
Cc1cccc(C(C)(C)C)c1O	inactive	
Cc1cn[nH]c1	inactive	
CCCCCCCCCCCCCCCCCCOS(=O)(=O)O	inactive	
C[Si](C)(CCCN)O[Si](C)(C)CCCN	inactive	
O=C1N(c2ccccc2)c2ccccc2C1(Cc1ccncc1)Cc1ccncc1	inactive	
CCC(C=O)CC	inactive	
CCN1CCCC1CN (configuration not stated)	inactive	
O=C1C(CCS(=O)c2ccccc2)C(=O)N(c2ccccc2)N1c1ccccc1 (configuration not stated)	inactive	
C/C(=N/NC(=O)c1ccncc1)C(=O)O	inactive	
Clc1ccc2c(c1)CCc1cccnc1C2=C1CCNCC1	inactive	
CCC(=O)c1c(O)cc(O)cc1O	inactive	
CC(C)(O)c1ccc(CNC(=O)c2cccnc2Oc2ccc(F)cc2)cc1	inactive	
CCCCCCCCN(C)CCCCCCCC	inactive	
CC(C)(C)C(=O)O	inactive	
OCCCCC(O)CO (configuration not stated)	inactive	
Cc1ccc(-n2[nH]c(C)c(N=Nc3cccc(-c4cccc(C(=O)O)c4)c3O)c2=O)cc1C	inactive	
CN(C)CC/C=C1/c2ccccc2COc2ccc(CC(=O)O)cc21	inactive	
O=C=NCc1cccc(CN=C=O)c1		8.14% [at 13.5 µM] (inactive)
Cc1cc(S(=O)(=O)O)c(N)cc1Cl	inactive	
Nc1ccc(S(=O)(=O)Nc2ccccc2)cc1	inactive	
Cc1nc2ccccc2n1Cc1ccc(Cl)cc1	inactive	
CCC(CO)(CO)COCC(CC)(CO)CO	inactive	
CC(C)OC(=O)c1ccccc1	inactive	
C[N+]1(CC2COC(c3ccccc3)(C3CCCCC3)O2)CCCCC1 (configuration not stated)	inactive	
Nc1ccccc1O	32 µM (active)	
OCC(CO)(CO)COCC(CO)(CO)CO	inactive	
